Data on twelve sequences can be found in paper PMC5700166.

The target in experiment [1] is T1, GST-Nv-NF-kB (Ser allele) (Nematostella vectensis, UniProt A7UNT2 2-411).
T1 sequence: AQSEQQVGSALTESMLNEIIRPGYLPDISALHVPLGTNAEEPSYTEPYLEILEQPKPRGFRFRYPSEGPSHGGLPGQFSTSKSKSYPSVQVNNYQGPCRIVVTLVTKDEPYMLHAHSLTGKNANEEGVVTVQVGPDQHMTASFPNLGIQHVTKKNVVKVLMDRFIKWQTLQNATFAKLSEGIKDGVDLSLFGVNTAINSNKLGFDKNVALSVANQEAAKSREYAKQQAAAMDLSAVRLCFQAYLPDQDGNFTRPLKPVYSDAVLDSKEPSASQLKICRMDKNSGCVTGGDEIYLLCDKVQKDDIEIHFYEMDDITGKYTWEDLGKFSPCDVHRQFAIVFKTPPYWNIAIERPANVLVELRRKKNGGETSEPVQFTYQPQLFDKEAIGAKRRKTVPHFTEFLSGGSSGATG
The experiment can be described thus: protein-binding microarray (PBM); PBM: ~300 nM protein, 6 mM HEPES pH 7.8, 80 mM KCl, 0.5 mM EDTA, 0.5 mM EGTA, 6% glycerol, 35 ng/ul poly-dIdC, 1% milk, 1 h, room temperature; Ap Aiptasia and Nv Nematostella (sea anemones) / Co Capsaspora / Aq Amphimedon (sponge) / Dm Drosophila / Hu human; RHD is the Rel homology domain; high values mean tight binding. Particulars: dsDNA, one strand shown.

Another experiment addresses GST-Hu-p50 (Homo sapiens, UniProt P19838 7-356). The description is as above. The settings on record: dsDNA, one strand shown.

GST-Hu-p50, sequence (P19838 7-356): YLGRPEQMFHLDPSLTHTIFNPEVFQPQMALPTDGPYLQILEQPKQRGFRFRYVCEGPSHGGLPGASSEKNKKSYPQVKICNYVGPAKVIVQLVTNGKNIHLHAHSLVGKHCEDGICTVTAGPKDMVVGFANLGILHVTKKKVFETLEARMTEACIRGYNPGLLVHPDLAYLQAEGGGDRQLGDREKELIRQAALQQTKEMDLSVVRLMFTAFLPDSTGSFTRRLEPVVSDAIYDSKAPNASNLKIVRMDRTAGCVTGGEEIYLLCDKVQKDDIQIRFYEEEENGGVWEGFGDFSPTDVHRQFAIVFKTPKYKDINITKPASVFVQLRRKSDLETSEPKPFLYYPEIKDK

As for “CCGATTAACATCACCCACTTCCCTGATGTTAATCGGGTCTTGATTCGCTTGACGCTGCTG”, the binding signal in experiment [1] amounted to 2.13 z-score; with GST-Hu-p50, 1.86 z-score.
On to “CCGATTAACATCAGGGGATGGGATGATGTTAATCGGGTCTTGATTCGCTTGACGCTGCTG”, for which the binding signal in experiment [1] worked out at 4.39 z-score; with GST-Hu-p50, 2.85 z-score.
Consider “CCGATTAACATCAGGGGGTACACTGATGTTAATCGGGTCTTGATTCGCTTGACGCTGCTG”, for which the binding signal in experiment [1] came to 3.94 z-score; with GST-Hu-p50, 3.13 z-score.
The corresponding values for “CCGATTAACATCAGGGTTTTTTATGATGTTAATCGGGTCTTGATTCGCTTGACGCTGCTG” are 4.61 z-score and 4.89 z-score.
Turning to “CCGATTAACATCAGGGGGGGACCTGATGTTAATCGGGTCTTGATTCGCTTGACGCTGCTG”, the results for the binding signal (in experiment [1]; in the experiment with GST-Hu-p50) were 3.87 z-score and 3.99 z-score, respectively.
As for “CCGATTAACATCATGGAGGGAGGTGATGTTAATCGGGTCTTGATTCGCTTGACGCTGCTG”, the binding signal came out at 1.02 z-score in experiment [1] and 1.63 z-score with GST-Hu-p50.
“CCGATTAACATCACGGGGGGTAATGATGTTAATCGGGTCTTGATTCGCTTGACGCTGCTG”: the binding signal in experiment [1] came out at 2.9 z-score; with GST-Hu-p50, 2.48 z-score.
Taken in the same sequence, the figures for “CCGATTAACATCAGGGATACCCCTGATGTTAATCGGGTCTTGATTCGCTTGACGCTGCTG” were 2.97 z-score and 4.12 z-score.
With “CCGATTAACATCAGGGGGTAACCTGATGTTAATCGGGTCTTGATTCGCTTGACGCTGCTG”, the figures for the binding signal (in experiment [1]; in the experiment with GST-Hu-p50) were 3.93 z-score and 4.28 z-score, respectively.
Take “CCGATTAACATCACGGTTTTTCCTGATGTTAATCGGGTCTTGATTCGCTTGACGCTGCTG”: the binding signal in experiment [1] came to 1.21 z-score; with GST-Hu-p50 it was 1.62 z-score.
Taken in the same sequence, the figures for “CCGATTAACATCAGGGAATTAACTGATGTTAATCGGGTCTTGATTCGCTTGACGCTGCTG” were 3.91 z-score and 2.81 z-score.
“CCGATTAACATCAATTGCCCCCCTGATGTTAATCGGGTCTTGATTCGCTTGACGCTGCTG”: the binding signal was determined as 3.84 z-score in experiment [1] and 2.9 z-score with GST-Hu-p50.
